The source of these data is PubChem BioAssay AID1508625 (Wald Lab, School of Medicine, Case Western Reserve …, 2021).

This assay in a line: enhancers of NK cell killing of ovarian tumor cells, primary screen, imaging, OVCAR3, primary NK cells, calcein-AM imaging (AID 1508625).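 Further: compound given to NK cells 16 h before adding targets at 1.5 to 1 ratio.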 To be noted: OVCAR3 lysis by primary NK cells, at 5 µM; z-score: measured here: robust Z-score, single-point normalisation.

In the case of `O=C(Nc1nc2ccccc2s1)C(=O)Nc1nc2ccccc2s1`, the corrected activity, negative = more killing is 0.998% and the z-score is 0.309.
As for `O=C1C2C(c3ccc([N+](=O)[O-])cc3)OC3(C(=O)c4ccccc4C3=O)C2C(=O)N1c1ccc(Cl)cc1` (stereo not drawn), the corrected activity, negative = more killing is -3.68% and the z-score is -1.14.
For `CC(=O)c1ccc(NC(=O)c2ccc(N)cc2)cc1` the same measures were -8.59% and -1.81.
For `CC(C)c1ccc(NC(=O)C2c3ccccc3C(=O)N(C)C2c2cccs2)cc1` (stereo not drawn) the same measures were -7.64% and -1.9.
For `N#Cc1cc2c(N)c(C(=O)Nc3ccccc3Oc3ccccc3)sc2nc1N` the same measures were 0.0831% and 0.0248.
As for `COCCNCCCOc1cccc(Br)c1`, the corrected activity, negative = more killing was -1.7% and the z-score is -0.634.
As for `O=C(NC1CCCCCC1)c1coc(=O)c2ccccc12`, the corrected activity, negative = more killing is -2.46% and the z-score is -0.781.
For the molecule `Cc1ccccc1-c1n[nH]c(=S)o1`, the corrected activity, negative = more killing is -4.65% and the z-score was -1.65.
Regarding `O=C(c1ccc(Cn2c(=S)[nH]c3cc4c(cc3c2=O)OCO4)cc1)N1CCC(N2CCCCC2)CC1`, the corrected activity, negative = more killing is -3.36% and the z-score is -0.889.
For `COc1ccccc1N1CCN(C(=O)c2cnn3c(C(F)(F)F)cc(-c4ccc(C)cc4)nc23)CC1` the same measures were -4.5% and -1.43.
For `CCSc1ccc(NC(=O)CC2c3ccccc3Oc3ccccc32)cc1` the same measures were -7.71% and -2.39.
Take `Cc1ccc(-c2nc3ccccc3c(C(=O)O)c2C)cc1`: the corrected activity, negative = more killing was -2.28% and the z-score was -1.18.
The corresponding values for `Cc1c(C(=O)Nc2cccc([N+](=O)[O-])c2)sc2ncn(CC(=O)N3CCOCC3)c(=O)c12` are -2.14% and -0.779.
For `CC(Oc1cccc(Cl)c1)C(=O)NC1CC(C)(C)NC(C)(C)C1` (stereo not drawn) the same measures were 0.623% and 0.347.
For `CCCCNCCCOc1cccc(Br)c1` the same measures were -0.452% and -0.168.
In the case of `CN(C)c1ccc(C=C(C(=O)c2ccccc2)c2nc3ccccc3[nH]2)cc1`, the corrected activity, negative = more killing was -1.99% and the z-score was -1.03.
The corresponding values for `CC1=C(C(=O)OCCc2ccccc2)C(c2coc3ccc(C)cc3c2=O)C2=C(CC(c3cccs3)CC2=O)N1` (stereo not drawn) are 0.37% and 0.141.
As for `O=C(Nc1ccccc1C(=O)O)c1cc(S(=O)(=O)Nc2ccc(Br)cc2)ccc1Cl`, the corrected activity, negative = more killing was -14.5% and the z-score was -3.06.
The corresponding values for `C=CCSc1nc(C)c2cc(C)ccc2n1` are -2.18% and -0.675.
The corresponding values for `Cc1nnc(NC(=O)CSc2nc3c(c(=O)n2-c2ccccc2)SCC3)s1` are -0.367% and -0.0912.
The corresponding values for `O=[N+]([O-])c1ccc(OCc2ccc(Br)cc2)cc1` are -1.79% and -0.994.
On to `O=C(NCC1CCCO1)c1ccc(COc2ccc(Cl)cc2)cc1` (stereo not drawn), for which the corrected activity, negative = more killing is -2.84% and the z-score is -1.58.
For `COc1ccc(OC)c(CN2CCN(Cc3ccccc3[N+](=O)[O-])CC2)c1` the same measures were -3.74% and -1.67.
Regarding `O=C(Nc1cccc2ccccc12)ON=Cc1ccc(F)cc1`, the corrected activity, negative = more killing was -4.41% and the z-score was -1.4.
For `Clc1ccc(CSc2ncnc3c2oc2ccccc23)cc1` the same measures were -4.09% and -1.16.
For `O=S(=O)(c1ccc(Br)c2nsnc12)N1CCC(Cc2ccccc2)CC1` the same measures were -3.43% and -1.06.
Regarding `CC1(C)NN=C(N)SC1=O`, the corrected activity, negative = more killing is -0.451% and the z-score was -0.14.
For `O=C(NN=C1CCCCC1)C(=O)Nc1ccc(Cl)cc1` the same measures were -4.69% and -1.99.
The corresponding values for `CC(=O)C1C(=O)CC(c2ccccc2)CC1=O` (stereo not drawn) are -5.17% and -2.04.
For `Cc1ccc(-c2cc(C(=O)NN=Cc3cccnc3)[nH]n2)cc1` the same measures were -3.53% and -1.54.
In the case of `Cc1ccc(Nc2nc(C)cc(C)c2C(N)=O)cc1`, the corrected activity, negative = more killing is -3.73% and the z-score was -1.66.
For `COC(=O)C1C(=O)C2=C(CC1C)NC(C)=C(C(=O)OC1CCCC1)C2c1ccccc1OC(C)C` (stereo not drawn) the same measures were -2.11% and -0.524.
The corresponding values for `Cc1ccccc1OCC(=O)Nc1c[nH]c(=O)[nH]c1=O` are -0.837% and -0.363.
Regarding `COc1ccc(CNC(=O)Cn2c(=S)[nH]c3ccccc3c2=O)cc1`, the corrected activity, negative = more killing is -4.59% and the z-score is -1.22.
`CC1(C)COC(c2ccccc2)=N1`: the corrected activity, negative = more killing is -5.76% and the z-score is -1.78.
The corresponding values for `Cc1ccc2c(C)nc(SCc3ccc(Cl)cc3)nc2c1` are -2.17% and -0.674.
The corresponding values for `CCN(c1ccccc1C(=O)O)S(=O)(=O)c1cccc2nsnc12` are -4.09% and -1.22.
For `Cc1ccc(-c2coc3c(C)c4oc(=O)c5c(c4cc23)CCC5)cc1` the same measures were -5.02% and -1.5.
Regarding `COc1ccc2cc3cc(C(=O)NCCCN4CCN(Cc5ccccc5)CC4)oc3nc2c1`, the corrected activity, negative = more killing is -0.58% and the z-score was -0.142.
For `COc1ccc(-c2nn(-c3ccccc3)cc2C(=O)OCc2ccccc2)cc1` the same measures were -2.27% and -1.22.
For `CCOC(=O)Cc1ccc(N(Cc2ccccc2)S(=O)(=O)c2cc(C)ccc2C)cc1` the same measures were -11.3% and -3.06.
The corresponding values for `Cc1cc(C)nc(N=C(N)Nc2cccc(F)c2)n1` are 0.14% and 0.0433.
With `COc1ccc(CNC(=O)CSc2nc3cc(C(F)(F)F)ccc3s2)cc1`, the corrected activity, negative = more killing was -4.55% and the z-score is -2.53.
With `COc1ccccc1C(=O)CC1(O)C(=O)Nc2ccccc21` (stereo not drawn), the corrected activity, negative = more killing is -4.9% and the z-score was -1.82.
